# Article PMC7862700, “An all-to-all approach to the identification of sequence-specific readers for epigenetic DNA modifications on cytosine”
# Tests used:
# Assay in all cases: DAPPL (digital affinity profiling via proximity ligation, sequencing); 10 mM Tris-HCl pH 7.5, 50 mM NaCl, 1 mM DTT, 4% glycerol, room temperature, 30 min; GST-TFs on glutathione beads, 16-mer random dsDNA library, 0.1% formaldehyde crosslink after washing; high values mean tight binding
# FEV = target: T1, FEV (Homo sapiens, UniProt Q99581 1-238); details: protein: recombinant; tags: N-terminal GST; dsDNA, one strand shown
# T1 sequence: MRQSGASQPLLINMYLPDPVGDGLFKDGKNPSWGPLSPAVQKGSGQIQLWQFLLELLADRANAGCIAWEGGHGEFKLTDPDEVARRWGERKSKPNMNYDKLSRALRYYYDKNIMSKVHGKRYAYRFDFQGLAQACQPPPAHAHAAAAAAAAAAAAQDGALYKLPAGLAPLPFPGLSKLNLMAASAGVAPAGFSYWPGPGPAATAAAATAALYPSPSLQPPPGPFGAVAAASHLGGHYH
# Outline: (§1)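 Each value of binding signal is a hexamer's read frequency for a factor divided by the same hexamer's frequency in the tag-only sample. Barcoded, bead-captured GST fusions of human transcription factors made in yeast were pooled with that sample and incubated with 200 nmole of a random double-stranded 16-mer DNA library in Tris/NaCl/DTT/glycerol buffer at room temperature for 30 min. Washing, 0.1% formaldehyde crosslinking, proximity ligation, PCR and Illumina NextSeq500 sequencing followed.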
# ETV5 = ETV5 (Homo sapiens, UniProt P41161 1-510); details: protein: recombinant; tags: N-terminal GST; dsDNA, one strand shown
# Outline: as §1
# HSF1 = HSF1 (Homo sapiens, UniProt Q00613 1-529); details: protein: recombinant; tags: N-terminal GST; chain copies: 3; dsDNA, one strand shown
# Outline: as §1
# SPIC = target: T2, SPIC (Homo sapiens, UniProt Q8N5J4 1-248); details: protein: recombinant; tags: N-terminal GST; dsDNA, one strand shown
# T2 sequence: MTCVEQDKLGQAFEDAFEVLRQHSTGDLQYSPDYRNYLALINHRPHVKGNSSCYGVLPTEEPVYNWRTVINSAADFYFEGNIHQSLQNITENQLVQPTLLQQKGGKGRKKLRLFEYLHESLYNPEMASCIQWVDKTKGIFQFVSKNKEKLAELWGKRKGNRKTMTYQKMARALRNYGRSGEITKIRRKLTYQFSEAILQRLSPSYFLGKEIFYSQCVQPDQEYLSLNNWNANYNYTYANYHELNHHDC
# Outline: as §1
# ELF4 = ELF4 (Homo sapiens, UniProt Q99607 1-663); details: protein: recombinant; tags: N-terminal GST; dsDNA, one strand shown
# Outline: as §1
# ELK4 = target: T3, ELK4 (Homo sapiens, UniProt P28324-2 1-405); details: protein: recombinant; tags: N-terminal GST; dsDNA, one strand shown
# T3 sequence: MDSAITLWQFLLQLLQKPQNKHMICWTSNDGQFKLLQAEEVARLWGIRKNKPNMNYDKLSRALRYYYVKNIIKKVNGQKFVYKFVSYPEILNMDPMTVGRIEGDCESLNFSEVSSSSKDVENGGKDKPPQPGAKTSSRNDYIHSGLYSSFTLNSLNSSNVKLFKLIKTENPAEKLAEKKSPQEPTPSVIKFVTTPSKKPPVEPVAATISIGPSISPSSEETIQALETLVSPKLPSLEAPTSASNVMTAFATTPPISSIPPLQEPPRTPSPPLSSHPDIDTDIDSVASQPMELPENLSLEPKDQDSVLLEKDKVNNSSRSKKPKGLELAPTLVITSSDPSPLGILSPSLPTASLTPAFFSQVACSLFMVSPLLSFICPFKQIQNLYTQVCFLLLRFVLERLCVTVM
# Outline: as §1
# ETV2 = target: T4, ETV2 (Homo sapiens, UniProt O00321 1-342); details: protein: recombinant; tags: N-terminal GST; dsDNA, one strand shown
# T4 sequence: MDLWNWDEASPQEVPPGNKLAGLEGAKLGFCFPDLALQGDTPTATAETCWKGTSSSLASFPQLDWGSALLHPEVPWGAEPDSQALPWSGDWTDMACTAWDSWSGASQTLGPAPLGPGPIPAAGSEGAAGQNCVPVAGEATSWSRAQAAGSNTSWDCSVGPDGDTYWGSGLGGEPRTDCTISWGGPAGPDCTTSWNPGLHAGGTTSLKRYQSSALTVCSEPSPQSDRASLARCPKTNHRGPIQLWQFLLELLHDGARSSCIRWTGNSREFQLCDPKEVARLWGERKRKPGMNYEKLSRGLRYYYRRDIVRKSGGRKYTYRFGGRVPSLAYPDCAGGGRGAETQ
# Outline: as §1
# ELF3 = target: T5, ELF3 (Homo sapiens, UniProt P78545 1-371); details: protein: recombinant; tags: N-terminal GST; dsDNA, one strand shown
# T5 sequence: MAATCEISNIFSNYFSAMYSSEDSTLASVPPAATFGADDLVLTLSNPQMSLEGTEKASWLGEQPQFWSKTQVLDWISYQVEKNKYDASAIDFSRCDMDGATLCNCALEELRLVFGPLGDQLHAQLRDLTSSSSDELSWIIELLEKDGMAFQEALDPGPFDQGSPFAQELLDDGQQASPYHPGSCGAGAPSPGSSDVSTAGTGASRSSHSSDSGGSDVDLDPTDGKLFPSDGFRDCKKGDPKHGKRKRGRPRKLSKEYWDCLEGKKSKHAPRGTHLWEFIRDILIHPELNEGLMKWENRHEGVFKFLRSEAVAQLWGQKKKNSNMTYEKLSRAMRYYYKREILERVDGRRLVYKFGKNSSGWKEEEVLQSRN
# Outline: as §1
# CRX = CRX (Homo sapiens, UniProt O43186 1-299); details: protein: recombinant; tags: N-terminal GST; dsDNA, one strand shown
# Outline: as §1
# ETV1 = ETV1 (Homo sapiens, UniProt P50549 1-477); details: protein: recombinant; tags: N-terminal GST; dsDNA, one strand shown
# Outline: as §1
# ERF = target: T6, ERF (Homo sapiens, UniProt P50548 1-548); details: protein: recombinant; tags: N-terminal GST; dsDNA, one strand shown
# T6 sequence: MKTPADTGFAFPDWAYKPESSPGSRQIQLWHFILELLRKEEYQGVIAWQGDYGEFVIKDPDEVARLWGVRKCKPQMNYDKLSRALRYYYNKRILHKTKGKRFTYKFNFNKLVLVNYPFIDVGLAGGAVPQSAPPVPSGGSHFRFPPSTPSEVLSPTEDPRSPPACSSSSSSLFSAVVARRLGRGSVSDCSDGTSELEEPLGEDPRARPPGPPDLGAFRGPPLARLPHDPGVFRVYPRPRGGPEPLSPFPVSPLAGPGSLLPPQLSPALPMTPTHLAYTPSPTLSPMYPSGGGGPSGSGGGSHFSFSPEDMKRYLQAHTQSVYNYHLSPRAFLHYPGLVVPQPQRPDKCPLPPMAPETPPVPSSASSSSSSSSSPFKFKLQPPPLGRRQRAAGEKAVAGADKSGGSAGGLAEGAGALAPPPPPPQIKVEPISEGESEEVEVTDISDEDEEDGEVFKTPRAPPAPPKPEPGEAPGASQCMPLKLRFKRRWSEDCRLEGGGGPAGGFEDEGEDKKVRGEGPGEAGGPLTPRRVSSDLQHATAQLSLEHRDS
# Outline: as §1
# ETV3L = target: T7, ETV3L (Homo sapiens, UniProt Q6ZN32 1-361); details: protein: recombinant; tags: N-terminal GST; dsDNA, one strand shown
# T7 sequence: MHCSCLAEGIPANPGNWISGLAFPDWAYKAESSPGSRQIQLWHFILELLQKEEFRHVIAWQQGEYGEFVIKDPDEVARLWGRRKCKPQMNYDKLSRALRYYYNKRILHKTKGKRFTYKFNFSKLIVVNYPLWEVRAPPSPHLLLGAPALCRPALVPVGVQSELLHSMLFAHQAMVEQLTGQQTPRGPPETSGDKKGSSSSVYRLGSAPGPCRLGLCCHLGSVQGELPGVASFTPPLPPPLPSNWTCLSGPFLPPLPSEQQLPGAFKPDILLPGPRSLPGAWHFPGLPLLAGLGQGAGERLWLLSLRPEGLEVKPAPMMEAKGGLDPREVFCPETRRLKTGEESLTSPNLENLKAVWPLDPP
# Outline: as §1
# ETS2 = target: T8, ETS2 (Homo sapiens, UniProt P15036 1-469); details: protein: recombinant; tags: N-terminal GST; dsDNA, one strand shown
# T8 sequence: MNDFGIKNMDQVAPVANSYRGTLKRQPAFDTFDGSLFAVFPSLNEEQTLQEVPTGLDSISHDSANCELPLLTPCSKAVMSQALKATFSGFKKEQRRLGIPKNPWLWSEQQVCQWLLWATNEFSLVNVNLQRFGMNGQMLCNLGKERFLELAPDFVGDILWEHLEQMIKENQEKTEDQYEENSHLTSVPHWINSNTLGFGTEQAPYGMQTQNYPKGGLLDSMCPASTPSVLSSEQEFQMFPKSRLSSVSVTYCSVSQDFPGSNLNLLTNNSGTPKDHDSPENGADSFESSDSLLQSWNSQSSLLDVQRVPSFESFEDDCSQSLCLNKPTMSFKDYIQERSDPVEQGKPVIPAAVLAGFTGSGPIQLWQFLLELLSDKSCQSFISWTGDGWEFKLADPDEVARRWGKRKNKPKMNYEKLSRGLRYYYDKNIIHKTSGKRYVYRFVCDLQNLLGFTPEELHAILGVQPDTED
# Outline: as §1
# SPDEF = target: T9, SPDEF (Homo sapiens, UniProt O95238 1-335); details: protein: recombinant; tags: N-terminal GST; dsDNA, one strand shown
# T9 sequence: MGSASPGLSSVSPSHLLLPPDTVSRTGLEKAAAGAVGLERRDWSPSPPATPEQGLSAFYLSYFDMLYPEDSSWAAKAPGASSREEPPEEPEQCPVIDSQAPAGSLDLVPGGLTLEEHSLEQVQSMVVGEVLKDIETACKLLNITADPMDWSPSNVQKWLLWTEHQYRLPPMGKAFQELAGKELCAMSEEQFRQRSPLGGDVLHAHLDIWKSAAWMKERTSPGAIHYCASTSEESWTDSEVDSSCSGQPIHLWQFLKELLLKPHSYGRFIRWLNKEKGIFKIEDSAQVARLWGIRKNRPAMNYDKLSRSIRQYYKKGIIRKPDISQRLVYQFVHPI
# Outline: as §1
# ETV7 = target: T10, ETV7 (Homo sapiens, UniProt Q9Y603 1-341); details: protein: recombinant; tags: N-terminal GST; dsDNA, one strand shown
# T10 sequence: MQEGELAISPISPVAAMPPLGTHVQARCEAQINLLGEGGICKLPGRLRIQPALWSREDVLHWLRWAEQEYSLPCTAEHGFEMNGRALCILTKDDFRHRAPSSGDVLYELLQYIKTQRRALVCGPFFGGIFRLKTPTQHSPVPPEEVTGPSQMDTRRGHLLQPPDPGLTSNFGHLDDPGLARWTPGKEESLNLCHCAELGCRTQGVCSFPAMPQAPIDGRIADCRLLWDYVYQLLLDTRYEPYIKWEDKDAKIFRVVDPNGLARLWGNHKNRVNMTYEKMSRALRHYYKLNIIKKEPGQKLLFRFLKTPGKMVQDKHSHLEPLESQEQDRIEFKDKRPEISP
# Outline: as §1
# ELF5 = target: T11, ELF5 (Homo sapiens, UniProt Q9UKW6-2 1-255); details: protein: recombinant; tags: N-terminal GST; dsDNA, one strand shown
# T11 sequence: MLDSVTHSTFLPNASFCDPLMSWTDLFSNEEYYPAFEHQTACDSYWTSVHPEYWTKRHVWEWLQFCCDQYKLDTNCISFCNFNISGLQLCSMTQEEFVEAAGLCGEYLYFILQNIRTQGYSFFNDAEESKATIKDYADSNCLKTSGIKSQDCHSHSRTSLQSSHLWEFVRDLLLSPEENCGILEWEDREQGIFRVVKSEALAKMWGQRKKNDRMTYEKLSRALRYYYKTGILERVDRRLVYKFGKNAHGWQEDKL
# Outline: as §1
# ETV3 = target: T12, ETV3 (Homo sapiens, UniProt P41162-2 1-143); details: protein: recombinant; tags: N-terminal GST; dsDNA, one strand shown
# T12 sequence: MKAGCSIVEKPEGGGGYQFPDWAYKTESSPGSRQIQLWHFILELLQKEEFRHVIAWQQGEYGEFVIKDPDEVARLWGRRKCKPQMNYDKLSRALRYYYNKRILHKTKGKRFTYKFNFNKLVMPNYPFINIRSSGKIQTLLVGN
# Outline: as §1
# ETV6 = ETV6 (Homo sapiens, UniProt P41212 1-452); details: protein: recombinant; tags: N-terminal GST; dsDNA, one strand shown
# Outline: as §1
# Sequence of CRX (O43186 whole entry): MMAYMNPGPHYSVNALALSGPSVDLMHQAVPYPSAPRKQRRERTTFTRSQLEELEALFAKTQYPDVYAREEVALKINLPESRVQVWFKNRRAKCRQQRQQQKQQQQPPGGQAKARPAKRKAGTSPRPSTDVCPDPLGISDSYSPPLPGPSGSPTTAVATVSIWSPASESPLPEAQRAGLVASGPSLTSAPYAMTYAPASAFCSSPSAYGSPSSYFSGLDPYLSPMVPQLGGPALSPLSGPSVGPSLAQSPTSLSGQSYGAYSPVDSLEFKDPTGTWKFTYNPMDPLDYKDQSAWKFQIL
# Sequence of ETV5 (P41161 whole entry): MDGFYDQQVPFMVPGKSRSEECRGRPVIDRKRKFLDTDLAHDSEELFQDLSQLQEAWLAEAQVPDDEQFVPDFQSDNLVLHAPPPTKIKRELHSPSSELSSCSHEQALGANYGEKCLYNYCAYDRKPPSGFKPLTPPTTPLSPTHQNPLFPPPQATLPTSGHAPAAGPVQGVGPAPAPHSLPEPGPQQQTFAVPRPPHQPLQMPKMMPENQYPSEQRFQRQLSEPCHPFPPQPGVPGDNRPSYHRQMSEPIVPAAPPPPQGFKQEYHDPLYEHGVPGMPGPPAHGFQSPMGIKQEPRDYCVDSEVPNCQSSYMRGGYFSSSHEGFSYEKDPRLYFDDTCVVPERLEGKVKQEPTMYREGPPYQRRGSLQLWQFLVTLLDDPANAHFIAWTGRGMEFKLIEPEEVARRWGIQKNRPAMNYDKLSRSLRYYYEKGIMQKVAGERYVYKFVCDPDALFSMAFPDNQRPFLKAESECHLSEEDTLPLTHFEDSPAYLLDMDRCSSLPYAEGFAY
# Sequence of HSF1 (Q00613 whole entry): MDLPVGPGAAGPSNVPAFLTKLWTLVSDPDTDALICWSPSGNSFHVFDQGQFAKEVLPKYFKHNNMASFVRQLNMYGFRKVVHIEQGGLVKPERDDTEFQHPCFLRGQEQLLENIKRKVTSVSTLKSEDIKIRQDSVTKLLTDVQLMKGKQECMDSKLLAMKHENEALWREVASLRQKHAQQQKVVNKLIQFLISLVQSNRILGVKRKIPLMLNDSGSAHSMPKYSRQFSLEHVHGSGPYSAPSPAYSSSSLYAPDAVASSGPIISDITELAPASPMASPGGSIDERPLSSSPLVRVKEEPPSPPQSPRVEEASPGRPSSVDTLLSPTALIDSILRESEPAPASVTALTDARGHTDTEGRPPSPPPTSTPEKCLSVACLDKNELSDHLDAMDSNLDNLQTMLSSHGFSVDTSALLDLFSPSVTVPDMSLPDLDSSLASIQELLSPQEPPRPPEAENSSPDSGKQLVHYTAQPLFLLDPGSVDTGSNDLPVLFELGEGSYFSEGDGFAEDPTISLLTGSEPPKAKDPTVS
# Sequence of ELF4 (Q99607 whole entry): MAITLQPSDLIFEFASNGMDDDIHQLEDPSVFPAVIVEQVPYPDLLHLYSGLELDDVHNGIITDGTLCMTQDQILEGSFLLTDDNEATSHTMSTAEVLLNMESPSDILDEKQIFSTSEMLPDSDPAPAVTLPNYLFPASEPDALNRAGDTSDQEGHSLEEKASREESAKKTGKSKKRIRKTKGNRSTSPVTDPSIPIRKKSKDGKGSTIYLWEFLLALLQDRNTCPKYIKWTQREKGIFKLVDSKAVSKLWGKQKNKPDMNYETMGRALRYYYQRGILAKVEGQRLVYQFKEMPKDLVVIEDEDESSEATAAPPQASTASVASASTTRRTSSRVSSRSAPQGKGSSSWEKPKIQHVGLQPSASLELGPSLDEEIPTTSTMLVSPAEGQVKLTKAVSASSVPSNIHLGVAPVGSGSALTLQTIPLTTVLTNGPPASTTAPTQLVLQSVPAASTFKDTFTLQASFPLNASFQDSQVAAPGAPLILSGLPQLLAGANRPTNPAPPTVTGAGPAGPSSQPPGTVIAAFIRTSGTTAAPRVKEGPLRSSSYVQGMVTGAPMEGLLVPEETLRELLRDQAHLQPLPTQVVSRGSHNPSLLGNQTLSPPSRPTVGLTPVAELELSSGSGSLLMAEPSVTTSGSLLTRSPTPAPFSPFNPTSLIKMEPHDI
# Sequence of ETV1 (P50549 whole entry): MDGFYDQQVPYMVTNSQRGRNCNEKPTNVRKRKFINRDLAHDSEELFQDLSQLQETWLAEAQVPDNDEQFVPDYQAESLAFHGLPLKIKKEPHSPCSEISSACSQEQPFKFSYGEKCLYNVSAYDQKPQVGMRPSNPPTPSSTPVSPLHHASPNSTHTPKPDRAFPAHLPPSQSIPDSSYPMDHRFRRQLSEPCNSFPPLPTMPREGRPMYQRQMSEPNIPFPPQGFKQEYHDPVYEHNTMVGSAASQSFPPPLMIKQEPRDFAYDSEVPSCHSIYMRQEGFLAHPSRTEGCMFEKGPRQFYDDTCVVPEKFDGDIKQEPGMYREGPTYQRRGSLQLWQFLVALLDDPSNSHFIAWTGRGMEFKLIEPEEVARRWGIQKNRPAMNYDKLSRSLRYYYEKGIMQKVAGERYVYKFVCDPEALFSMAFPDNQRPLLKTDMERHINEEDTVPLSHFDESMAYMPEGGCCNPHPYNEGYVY
# Sequence of ETV6 (P41212 whole entry): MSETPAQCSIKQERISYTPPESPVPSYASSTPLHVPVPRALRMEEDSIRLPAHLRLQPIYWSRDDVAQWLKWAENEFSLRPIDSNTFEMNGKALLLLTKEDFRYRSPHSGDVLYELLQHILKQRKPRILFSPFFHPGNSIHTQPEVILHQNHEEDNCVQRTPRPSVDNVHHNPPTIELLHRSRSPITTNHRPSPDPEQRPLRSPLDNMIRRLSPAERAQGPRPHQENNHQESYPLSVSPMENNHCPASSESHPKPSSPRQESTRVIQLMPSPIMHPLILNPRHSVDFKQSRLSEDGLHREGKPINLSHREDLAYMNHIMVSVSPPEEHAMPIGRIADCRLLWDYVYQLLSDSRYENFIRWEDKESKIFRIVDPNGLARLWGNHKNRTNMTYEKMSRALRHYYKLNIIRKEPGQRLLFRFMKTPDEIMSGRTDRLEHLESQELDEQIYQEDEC
sequence,measurement,setting,value
TTATAC,binding signal,FEV,"1.35 fold enrichment (6-mer frequency, TF over GST control)"
same,binding signal,ETV5,"1.29 fold enrichment (6-mer frequency, TF over GST control)"
same,binding signal,HSF1,"1.79 fold enrichment (6-mer frequency, TF over GST control)"
same,binding signal,SPIC,"1.42 fold enrichment (6-mer frequency, TF over GST control)"
same,binding signal,ELF4,"1.49 fold enrichment (6-mer frequency, TF over GST control)"
same,binding signal,ELK4,"1.38 fold enrichment (6-mer frequency, TF over GST control)"
same,binding signal,ETV2,"1.38 fold enrichment (6-mer frequency, TF over GST control)"
same,binding signal,ELF3,"1.43 fold enrichment (6-mer frequency, TF over GST control)"
same,binding signal,CRX,"2.54 fold enrichment (6-mer frequency, TF over GST control)"
same,binding signal,ETV1,"1.5 fold enrichment (6-mer frequency, TF over GST control)"
same,binding signal,ERF,"1.55 fold enrichment (6-mer frequency, TF over GST control)"
same,binding signal,ETV3L,"1.39 fold enrichment (6-mer frequency, TF over GST control)"
same,binding signal,ETS2,"1.42 fold enrichment (6-mer frequency, TF over GST control)"
same,binding signal,SPDEF,"1.38 fold enrichment (6-mer frequency, TF over GST control)"
same,binding signal,ETV7,"1.53 fold enrichment (6-mer frequency, TF over GST control)"
same,binding signal,ELF5,"1.39 fold enrichment (6-mer frequency, TF over GST control)"
same,binding signal,ETV3,"1.37 fold enrichment (6-mer frequency, TF over GST control)"
same,binding signal,ETV6,"1.42 fold enrichment (6-mer frequency, TF over GST control)"
